Where “and” joins values, the source holds several entries; their conditions need not be identical. Identical values can stand only once. The whole screen tested about 5,500 compounds, of which about 2,000 (36%) were called active. Inconclusive results (about 18%) are left out. No stated cut-off is given here; in the data, active means normalized growth mostly below about 0.91 (no sharp cut-off); inconclusive means no clear call, values can overlap the other calls; inactive means mostly above about 0.92. The list shows a part of the results.
Experiment: chemical genetic growth profiling, strain panel (AID 1159580);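 further: tested at 20 µM; growth read once vehicle control cultures reached saturation at 30 °C; 1 = growth at the plate median or of vehicle wells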
Conditions: S. cerevisiae deletion strains, growth OD

Measured: normalized growth

O=c1[nH]c2cc(Cl)c(Cl)cc2[nH]c1=O
inactive: locus YAL013W, strain DEP1, stronger effect = lower value 1 and 0.993 | locus YAL021C, strain ccr4, stronger effect = lower value 1.03 | locus YAL026C, strain drs2, stronger effect = lower value 0.993 | locus YAL030W, strain snc1, stronger effect = lower value 0.989 | locus YAL040C, strain CLN3, stronger effect = lower value 1.11 | locus YBL061C, strain skt5, stronger effect = lower value 0.982 | locus YBR009C, strain hhf1, stronger effect = lower value 0.988 | locus YBR021W, strain FUR4, stronger effect = lower value 1 | locus YBR023C, strain chs3, stronger effect = lower value 1 | locus YBR171W, strain sec66, stronger effect = lower value 0.98 | locus YBR229C, strain ROT2, stronger effect = lower value 1.01 | locus YBR231C, strain swc5, stronger effect = lower value 0.979 | locus YBR279W, strain paf1, stronger effect = lower value 0.985 | locus YCL011C, strain gbp2, stronger effect = lower value 0.984 | locus YCL016C, strain dcc1, stronger effect = lower value 0.997 | locus YCL029C, strain bik1, stronger effect = lower value 1.04 | locus YCL061C, strain MRC1 (second series), stronger effect = lower value 1.01 | locus YCL069W, strain vba3, stronger effect = lower value 0.999 | locus YCR088W, strain abp1, stronger effect = lower value 0.997 | locus YDL005C, strain med2, stronger effect = lower value 0.982 | locus YDL035C, strain GPR1, stronger effect = lower value 1.01 | locus YDL040C, strain nat1, stronger effect = lower value 0.994 | locus YDL074C, strain BRE1, stronger effect = lower value 1.03 | locus YDL101C, strain DUN1, stronger effect = lower value 1.02 | locus YDL134C, strain PPH21, stronger effect = lower value 1.01 | locus YDL185W, strain tfp1, stronger effect = lower value 1.02 | locus YDL192W, strain arf1, stronger effect = lower value 1.02 | locus YDR001C, strain nth1, stronger effect = lower value 1 | locus YDR069C, strain doa4, stronger effect = lower value 0.969 | locus YDR101C, strain arx1, stronger effect = lower value 1.03 | locus YDR137W, strain rgp1, stronger effect = lower value 0.994 | locus YDR150W, strain NUM1, stronger effect = lower value 1.01 | locus YDR159W, strain sac3, stronger effect = lower value 0.901 | locus YDR162C, strain NBP2, stronger effect = lower value 1.01 | locus YDR195W, strain ref2 1 | locus YDR297W, strain sur2, stronger effect = lower value 0.99 | locus YDR318W, strain mcm21, stronger effect = lower value 1.02 | locus YDR334W, strain swr1, stronger effect = lower value 0.994 | locus YDR335W, strain msn5, stronger effect = lower value 1 | locus YDR363W, strain ESC2, stronger effect = lower value 0.968 | locus YDR388W, stronger effect = lower value 1.02 | locus YDR392W, strain spt3, stronger effect = lower value 0.92 | locus YDR502C, strain sam2, stronger effect = lower value 1.03 | locus YEL003W, strain gim4, stronger effect = lower value 0.993 | locus YEL037C, strain rad23, stronger effect = lower value 1 | locus YEL061C, strain CIN8 (second series), stronger effect = lower value 1.01 | locus YEL061C, strain CIN8, stronger effect = lower value 1.01 | locus YER002W, strain NOP16, stronger effect = lower value 0.997 | locus YER015W, strain faa2, stronger effect = lower value 0.995 | locus YER016W, strain bim1, stronger effect = lower value 0.992 | locus YER110C, stronger effect = lower value 1.04 | locus YER111C, strain swi4, stronger effect = lower value 0.991 | locus YER155C, strain BEM2 (second series), stronger effect = lower value 0.967 | locus YER155C, strain BEM2, stronger effect = lower value 1 | locus YER167W, strain BCK2, stronger effect = lower value 1.02 | locus YFR010W, strain ubp6, stronger effect = lower value 0.985 | locus YGL078C, strain dbp3, stronger effect = lower value 1.03 | locus YGL086W, strain mad1, stronger effect = lower value 1.01 | locus YGL167C, strain pmr1, stronger effect = lower value 0.999 | locus YGL173C, strain kem1, stronger effect = lower value 0.984 | locus YGL227W, strain vid30, stronger effect = lower value 0.986 | locus YGL240W, strain doc1, stronger effect = lower value 0.966 | locus YGL248W, strain PDE1, stronger effect = lower value 1.01 | locus YGL253W, strain hxk2, stronger effect = lower value 0.975 | locus YGR078C, strain PAC10, stronger effect = lower value 1.02 and 1.04 | locus YGR135W, strain pre9, stronger effect = lower value 1.02 | locus YGR229C, strain SMI1, stronger effect = lower value 1.01 | locus YGR252W, strain gcn5, stronger effect = lower value 1.01 | locus YHR013C, strain ard1, stronger effect = lower value 0.988 | locus YHR027C, strain rpn1, stronger effect = lower value 0.986 | locus YHR030C, strain SLT2, stronger effect = lower value 1.01 | locus YHR079C, strain IRE1 (second series), stronger effect = lower value 1.02 | locus YHR094C, strain hxt1, stronger effect = lower value 1.01 | locus YHR129C, strain ARP1, stronger effect = lower value 1.01 | locus YHR142W, strain chs7, stronger effect = lower value 1.01 | locus YHR200W, strain rpn10, stronger effect = lower value 1.02 | locus YIL066C, strain RNR3, stronger effect = lower value 1.01 | locus YIL073C, strain SPO22, stronger effect = lower value 1.1 | locus YIL125W, strain kgd1, stronger effect = lower value 1.02 | locus YIR030C, strain dcg1, stronger effect = lower value 1.04 | locus YJL092W, strain hpr5, stronger effect = lower value 0.997 | locus YJL095W, strain BCK1 (second series), stronger effect = lower value 1.02 | locus YJL095W, strain BCK1, stronger effect = lower value 1.02 | locus YJL115W, strain asf1, stronger effect = lower value 1 | locus YJL129C, strain trk1, stronger effect = lower value 0.95 | locus YJL134W, strain LCB3, stronger effect = lower value 1.01 | locus YJL154C, strain vps35, stronger effect = lower value 0.999 | locus YJL164C, strain tpk1, stronger effect = lower value 0.998 | locus YJL166W, strain qcr8, stronger effect = lower value 0.989 | locus YJL168C, strain set2, stronger effect = lower value 1.02 | locus YJL187C, strain SWE1 (second series), stronger effect = lower value 1.01 | locus YJR043C, strain POL32, stronger effect = lower value 1.01

— PubChem BioAssay AID1159580 (chemical genetic matrix, 2015)
